Molecules are shown by their SMILES. Where “and” joins values, the source holds several entries; their conditions need not be identical. Identical values can stand only once. Results filed as inconclusive are left out. A number with no mark means an inactive call. Calls follow the shape of the dose curve; as a rule, active = well fitted curve in either direction with a large enough effect (not every such curve was filed as active); inconclusive = small, poorly fitted or top-dose-only effect, or another doubt; inactive = flat fitted curve, though single readings scatter.
% is scaled to controls: 0 for no effect and ±100 for the full control effect.

The assay is described as follows: AP1 Signaling Pathway (AID 357). As to conditions: ME-180 (cervical carcinoma) AP-1-bla reporter, EGF-induced, beta-lactamase ratio, 5 h; at 17.2 µM (top of the series). In short, it runs like this:
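Titration-series screen for positive or negative modulators of EC50 EGF-induced signaling in ME-180 cells carrying an AP-1-driven beta-lactamase reporter. After 5 hours at 37 degrees Celsius, CCF4 460nm/530nm emission ratio gave %Activity; AC50 values derived.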
With `Nc1ccc(S(=O)(=O)Nc2ccnn2-c2ccccc2)cc1`, the activity change, negative = inhibition is 1.79%.
The same measure for `NC(N)=NC(=O)c1nc(Cl)c(N)nc1N`: 2.66% and -5.39%; for `Cc1ccccc1C(OCCN(C)C)c1ccccc1` (centres undefined): 14.6%; for `Clc1cccc(Cl)c1NC1=NCCN1`: -0.203%.
Regarding `Cc1cnc(NC(=O)C2=C(O)c3ccccc3S(=O)(=O)N2C)s1`, the activity change, negative = inhibition was -12.9%.
For `Cc1oncc1C(=O)Nc1ccc(C(F)(F)F)cc1` the value was -20.4% and 3.89%.
For `COc1ccc2nc(S(=O)Cc3ncc(C)c(OC)c3C)[nH]c2c1` (centres undefined) the value was 4.02% and -1.7%; for `N[C@@H]1CONC1=O`, 4.13% and -17.2%; for `CNC[C@H](O)c1cccc(O)c1`, -10.2%.
